Reference: the supplement of paper PMC12819154, “High-throughput peptide-centric local stability assay extends protein–ligand identification to membrane proteins, tissues and bacteria” (Nature Structural & Molecular Biology, 2025)

What follows are targets tested with CN[C@@H]1C[C@H]2O[C@@](C)([C@@H]1OC)n1c3ccccc3c3c4c(c5c6ccccc6n2c5c31)C(=O)NC4 [staurosporine] (assay: log2 fold change of tryptic peptide abundance, ligand vs vehicle (limited proteolysis) (log2 ratio); higher = more trypsin-susceptible (destabilized)). Details: ligand concentration: 20 uM; sample: mouse liver crude lysate; replicate design: treated separately.

Chain of UniProt P35917 (P35917 whole entry): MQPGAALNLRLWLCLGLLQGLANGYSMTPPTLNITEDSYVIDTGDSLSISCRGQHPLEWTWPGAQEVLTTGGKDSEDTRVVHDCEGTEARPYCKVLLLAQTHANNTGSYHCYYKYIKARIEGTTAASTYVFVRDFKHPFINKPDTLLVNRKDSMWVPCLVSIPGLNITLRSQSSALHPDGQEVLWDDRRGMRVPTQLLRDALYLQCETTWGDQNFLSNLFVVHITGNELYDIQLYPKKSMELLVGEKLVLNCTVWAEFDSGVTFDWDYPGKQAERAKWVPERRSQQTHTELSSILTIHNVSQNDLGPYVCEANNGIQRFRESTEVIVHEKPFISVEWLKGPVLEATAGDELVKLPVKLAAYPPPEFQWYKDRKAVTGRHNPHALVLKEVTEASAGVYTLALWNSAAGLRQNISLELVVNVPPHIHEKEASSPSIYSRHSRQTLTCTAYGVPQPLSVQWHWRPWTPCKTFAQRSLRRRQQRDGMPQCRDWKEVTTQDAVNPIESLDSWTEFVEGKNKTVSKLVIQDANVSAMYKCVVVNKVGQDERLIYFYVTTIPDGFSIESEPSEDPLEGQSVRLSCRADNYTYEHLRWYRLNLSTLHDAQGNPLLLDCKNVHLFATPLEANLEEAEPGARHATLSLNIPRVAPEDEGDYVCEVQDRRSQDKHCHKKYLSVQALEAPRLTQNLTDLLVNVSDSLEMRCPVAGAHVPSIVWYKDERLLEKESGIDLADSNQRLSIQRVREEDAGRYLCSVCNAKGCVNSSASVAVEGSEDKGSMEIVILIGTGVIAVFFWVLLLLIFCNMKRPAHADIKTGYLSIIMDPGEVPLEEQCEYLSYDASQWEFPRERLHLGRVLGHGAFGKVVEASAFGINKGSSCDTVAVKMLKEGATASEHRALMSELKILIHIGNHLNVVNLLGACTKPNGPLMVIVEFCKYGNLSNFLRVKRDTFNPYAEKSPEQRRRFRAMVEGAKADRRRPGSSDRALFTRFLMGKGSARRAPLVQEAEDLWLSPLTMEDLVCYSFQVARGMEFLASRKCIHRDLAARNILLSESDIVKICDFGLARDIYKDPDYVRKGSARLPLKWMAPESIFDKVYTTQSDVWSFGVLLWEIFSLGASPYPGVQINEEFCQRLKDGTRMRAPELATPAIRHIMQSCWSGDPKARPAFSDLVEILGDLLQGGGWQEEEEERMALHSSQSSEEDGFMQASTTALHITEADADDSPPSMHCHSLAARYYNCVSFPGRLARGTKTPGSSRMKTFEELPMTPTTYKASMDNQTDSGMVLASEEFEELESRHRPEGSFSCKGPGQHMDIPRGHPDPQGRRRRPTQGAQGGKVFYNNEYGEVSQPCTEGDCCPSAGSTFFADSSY
Chain of UniProt P43142 (P43142 whole entry): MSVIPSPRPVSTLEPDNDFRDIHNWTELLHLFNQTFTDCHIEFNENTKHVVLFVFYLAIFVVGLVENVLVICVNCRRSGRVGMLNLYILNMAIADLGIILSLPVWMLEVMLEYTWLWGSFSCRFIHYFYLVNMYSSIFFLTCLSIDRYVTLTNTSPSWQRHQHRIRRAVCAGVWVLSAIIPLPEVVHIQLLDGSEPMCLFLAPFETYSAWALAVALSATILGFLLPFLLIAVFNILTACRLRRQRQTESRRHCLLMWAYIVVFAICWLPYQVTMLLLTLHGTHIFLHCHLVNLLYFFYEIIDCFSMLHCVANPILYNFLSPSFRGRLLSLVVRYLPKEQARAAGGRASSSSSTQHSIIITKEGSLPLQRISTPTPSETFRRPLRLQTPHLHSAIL
Chain of UniProt Q61036 (Q61036 whole entry): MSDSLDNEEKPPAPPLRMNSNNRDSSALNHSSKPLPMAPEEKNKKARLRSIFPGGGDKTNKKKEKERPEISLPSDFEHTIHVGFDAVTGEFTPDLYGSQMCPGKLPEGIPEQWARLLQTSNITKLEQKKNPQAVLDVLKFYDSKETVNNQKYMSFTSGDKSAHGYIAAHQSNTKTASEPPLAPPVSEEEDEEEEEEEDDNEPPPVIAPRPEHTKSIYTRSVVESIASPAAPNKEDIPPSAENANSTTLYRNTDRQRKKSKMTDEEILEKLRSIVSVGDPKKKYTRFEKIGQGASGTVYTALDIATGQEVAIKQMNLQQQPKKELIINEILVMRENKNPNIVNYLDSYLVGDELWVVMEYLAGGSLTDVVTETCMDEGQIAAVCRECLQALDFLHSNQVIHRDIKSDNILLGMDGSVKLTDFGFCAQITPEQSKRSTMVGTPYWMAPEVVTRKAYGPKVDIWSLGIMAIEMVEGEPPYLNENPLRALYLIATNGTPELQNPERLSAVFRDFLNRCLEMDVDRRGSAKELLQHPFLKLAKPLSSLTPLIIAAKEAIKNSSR
Chain of UniProt Q9D0I9 (Q9D0I9 whole entry): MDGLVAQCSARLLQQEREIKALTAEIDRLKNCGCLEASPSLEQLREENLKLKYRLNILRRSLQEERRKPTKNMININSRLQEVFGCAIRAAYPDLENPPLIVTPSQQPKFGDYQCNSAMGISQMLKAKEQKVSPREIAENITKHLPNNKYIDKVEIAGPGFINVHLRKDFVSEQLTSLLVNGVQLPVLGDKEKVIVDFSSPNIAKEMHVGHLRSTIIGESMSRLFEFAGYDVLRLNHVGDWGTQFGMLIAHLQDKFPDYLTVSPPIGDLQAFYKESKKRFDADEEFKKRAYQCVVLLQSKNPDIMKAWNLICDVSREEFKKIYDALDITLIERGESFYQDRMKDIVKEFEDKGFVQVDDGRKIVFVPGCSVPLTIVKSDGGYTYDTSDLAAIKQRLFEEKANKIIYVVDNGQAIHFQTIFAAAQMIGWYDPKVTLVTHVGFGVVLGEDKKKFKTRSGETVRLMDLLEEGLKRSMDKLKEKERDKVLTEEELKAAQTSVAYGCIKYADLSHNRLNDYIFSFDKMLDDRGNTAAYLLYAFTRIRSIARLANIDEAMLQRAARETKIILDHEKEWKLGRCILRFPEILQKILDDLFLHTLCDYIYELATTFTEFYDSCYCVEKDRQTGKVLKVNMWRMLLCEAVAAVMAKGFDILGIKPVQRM
Chain of UniProt O55047 (O55047 whole entry): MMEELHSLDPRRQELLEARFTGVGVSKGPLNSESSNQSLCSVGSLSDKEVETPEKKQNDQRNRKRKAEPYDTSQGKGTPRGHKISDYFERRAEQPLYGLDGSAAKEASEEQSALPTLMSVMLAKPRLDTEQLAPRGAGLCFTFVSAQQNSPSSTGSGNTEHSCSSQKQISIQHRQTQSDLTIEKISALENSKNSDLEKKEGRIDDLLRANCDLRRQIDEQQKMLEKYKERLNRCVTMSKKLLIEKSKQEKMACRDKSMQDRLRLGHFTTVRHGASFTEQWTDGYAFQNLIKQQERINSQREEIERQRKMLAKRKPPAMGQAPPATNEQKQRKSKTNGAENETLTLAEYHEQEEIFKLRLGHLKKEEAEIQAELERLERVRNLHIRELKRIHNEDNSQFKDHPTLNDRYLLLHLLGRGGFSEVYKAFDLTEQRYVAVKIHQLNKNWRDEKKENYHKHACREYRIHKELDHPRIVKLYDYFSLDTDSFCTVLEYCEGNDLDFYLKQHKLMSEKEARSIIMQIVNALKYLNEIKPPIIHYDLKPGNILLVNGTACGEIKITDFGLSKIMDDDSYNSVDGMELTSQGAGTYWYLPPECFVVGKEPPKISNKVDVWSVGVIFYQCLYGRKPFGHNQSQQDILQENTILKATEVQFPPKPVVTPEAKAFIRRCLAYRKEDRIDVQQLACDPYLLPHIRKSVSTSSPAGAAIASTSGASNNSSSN
Chain of UniProt P56657 (P56657 whole entry): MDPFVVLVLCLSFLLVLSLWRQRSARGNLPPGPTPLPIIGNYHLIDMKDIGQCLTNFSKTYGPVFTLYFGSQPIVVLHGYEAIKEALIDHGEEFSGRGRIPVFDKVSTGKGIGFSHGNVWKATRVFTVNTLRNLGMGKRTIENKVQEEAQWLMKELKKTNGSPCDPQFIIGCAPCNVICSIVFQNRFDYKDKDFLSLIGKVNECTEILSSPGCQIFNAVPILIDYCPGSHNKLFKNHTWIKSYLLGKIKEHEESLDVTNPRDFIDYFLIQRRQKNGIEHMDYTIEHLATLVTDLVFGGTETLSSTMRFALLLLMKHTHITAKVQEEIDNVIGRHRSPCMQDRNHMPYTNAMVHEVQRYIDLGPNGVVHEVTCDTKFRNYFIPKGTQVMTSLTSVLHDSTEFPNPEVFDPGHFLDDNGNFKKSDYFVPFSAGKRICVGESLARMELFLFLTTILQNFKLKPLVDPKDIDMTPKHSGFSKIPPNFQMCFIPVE
Chain of UniProt Q60648 (Q60648 whole entry): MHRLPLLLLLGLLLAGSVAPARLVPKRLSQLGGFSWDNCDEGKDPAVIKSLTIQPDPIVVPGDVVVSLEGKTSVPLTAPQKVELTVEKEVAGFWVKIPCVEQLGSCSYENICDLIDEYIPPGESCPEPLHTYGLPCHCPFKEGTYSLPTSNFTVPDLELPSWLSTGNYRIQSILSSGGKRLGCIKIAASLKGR
Chain of UniProt Q8R4K2 (Q8R4K2 whole entry): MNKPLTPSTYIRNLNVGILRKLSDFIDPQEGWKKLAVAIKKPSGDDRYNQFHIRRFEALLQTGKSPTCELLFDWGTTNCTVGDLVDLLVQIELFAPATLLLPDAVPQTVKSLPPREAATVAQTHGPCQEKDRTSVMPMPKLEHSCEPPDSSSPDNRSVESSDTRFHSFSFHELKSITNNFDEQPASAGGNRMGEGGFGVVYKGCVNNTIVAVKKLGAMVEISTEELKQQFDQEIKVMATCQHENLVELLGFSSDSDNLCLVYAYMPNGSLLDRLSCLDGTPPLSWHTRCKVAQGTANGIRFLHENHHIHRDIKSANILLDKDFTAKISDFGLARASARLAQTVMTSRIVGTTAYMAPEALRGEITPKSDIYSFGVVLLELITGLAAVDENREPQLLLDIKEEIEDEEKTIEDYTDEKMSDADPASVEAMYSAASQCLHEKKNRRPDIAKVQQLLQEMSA
Chain of UniProt Q05020 (Q05020 whole entry): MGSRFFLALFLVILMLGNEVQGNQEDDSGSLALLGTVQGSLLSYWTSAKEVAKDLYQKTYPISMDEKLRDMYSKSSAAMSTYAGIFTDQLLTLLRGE

Target	log2 fold change
UniProt Q9EQ20 (peptide sequence: YQQLIKENLKEIAR, peptide start residue: 108)	-0.315
UniProt Q8N9S3 (peptide sequence: SPAVLEAER, peptide start residue: 231)	0.295
UniProt P70236 (peptide sequence: ADDLEPIVELGR, peptide start residue: 50)	-2.01
UniProt Q99JP0 (peptide sequence: NVNTGELAAIK, peptide start residue: 35)	-1.82
UniProt Q05421 (peptide sequence: FGPVFTLHLGQR, peptide start residue: 64)	0.247
UniProt Q9CXI0 (peptide sequence: NVTHIDQALQEAHR, peptide start residue: 221)	-0.267
UniProt P35980 (peptide sequence: TNSTFNQVVLK, peptide start residue: 39)	0.658
UniProt P43142 (peptide sequence: YLPKEQAR, peptide start residue: 334)	-0.325
UniProt P09813 (peptide sequence: THEQLTPLVR, peptide start residue: 68)	0.46
UniProt Q9CQE1 (peptide sequence: HWSHEDPR, peptide start residue: 211)	-0.522
UniProt P51881 (peptide sequence: KGTDIMYTGTLDCWRK, peptide start residue: 245)	0.454
UniProt Q99MK8 (peptide sequence: DLKPANILLDEHGHVR, peptide start residue: 317)	-0.735
UniProt Q99KH8 (peptide sequence: GEPPHSELHPMK, peptide start residue: 215)	-1.74
UniProt Q9DC28 (peptide sequence: FDDKPDYSYLR, peptide start residue: 260)	-0.751
UniProt Q8VI63 (peptide sequence: ITDFEFK, peptide start residue: 35)	0.579
UniProt P35917 (peptide sequence: VLGHGAFGK, peptide start residue: 850)	1.38
UniProt Q60648 (peptide sequence: IQSILSSGGK, peptide start residue: 170)	-0.484
UniProt Q9JLB2 (peptide sequence: DRFASAVPHTTR, peptide start residue: 505)	0.704
UniProt Q8BGS7 (peptide sequence: LFQLPTPPLSR, peptide start residue: 35)	0.348

Target	log2 fold change
UniProt Q61036 (peptide sequence: ELLQHPFLK, peptide start residue: 493)	-2.37
UniProt O08605 (peptide sequence: GLPTPQVLQR, peptide start residue: 341)	1.06
UniProt Q9D0I9 (peptide sequence: GFDILGIKPVQR, peptide start residue: 648)	0.372
UniProt Q6PGL7 (peptide sequence: RPTSFADELAAR, peptide start residue: 281)	-0.483
UniProt O55047 (peptide sequence: YLLLHLLGR, peptide start residue: 408)	-1.75
UniProt Q63932 (peptide sequence: ISELGAGNGGVVTK, peptide start residue: 75)	-0.512
UniProt Q8CIE6 (peptide sequence: VTTVTEIGKDVIGLR, peptide start residue: 1203)	-0.699
UniProt Q68FL6 (peptide sequence: GIGVFGDMAK, peptide start residue: 601)	0.564
UniProt Q8BZ09 (peptide sequence: IQGPQPVPGEIK, peptide start residue: 234)	0.534
UniProt Q9QZ05 (peptide sequence: DLKPVNIFLDSDDHVK, peptide start residue: 846)	-1.48
UniProt Q6P9R2 (peptide sequence: EVLEGLEYLHK, peptide start residue: 129)	-0.823
UniProt Q8R4K2 (peptide sequence: GCVNNTIVAVK, peptide start residue: 203)	-2.95
UniProt Q8VCR2 (peptide sequence: ALLPSMLR, peptide start residue: 154)	-0.279
UniProt Q7TSE6 (peptide sequence: LSDFGLCTGLKK, peptide start residue: 228)	-2.66
UniProt Q05020 (peptide sequence: TYPISMDEK, peptide start residue: 59)	0.537
UniProt P27659 (peptide sequence: LLPLRQKK, peptide start residue: 170)	-0.616
UniProt Q80XL6 (peptide sequence: NLPDSDSEECLVHGDFK, peptide start residue: 206)	-0.421
UniProt Q9CZW6 (peptide sequence: GASWLGKR, peptide start residue: 64)	-0.952
UniProt P56657 (peptide sequence: NHMPYTNAMVHEVQR, peptide start residue: 343)	-0.322
